# Assay results from ChEMBL document CHEMBL5308504, “Tm Shift (DSF) assay results for EUbOPEN Chemogenomics Library” (2023).
# Values joined by “and” are separate entries in the source; they are usually repeats but may differ in a detail not shown here. Equal entries are not always repeated.
# Columns and labels:
# Conditions in all cases: Compound concentration 20.0 uM, Protein concentration 2.0 uM, Result type QC Liability
# [1] = target: Tyrosine-protein kinase ABL1 (Homo sapiens) (UniProt P00519)
# [2] = target: Cyclin-dependent kinase 2 (Homo sapiens) (UniProt P24941)
# [3] = target: Casein kinase I isoform delta (Homo sapiens) (UniProt P48730)
# [4] = target: Glycogen synthase kinase-3 beta (Homo sapiens) (UniProt P49841)
# [5] = target: Mitogen-activated protein kinase 1 (Homo sapiens) (UniProt P28482)
# [6] = target: T1, Aurora kinase A (Homo sapiens) (UniProt O14965)
# T1 sequence (whole entry): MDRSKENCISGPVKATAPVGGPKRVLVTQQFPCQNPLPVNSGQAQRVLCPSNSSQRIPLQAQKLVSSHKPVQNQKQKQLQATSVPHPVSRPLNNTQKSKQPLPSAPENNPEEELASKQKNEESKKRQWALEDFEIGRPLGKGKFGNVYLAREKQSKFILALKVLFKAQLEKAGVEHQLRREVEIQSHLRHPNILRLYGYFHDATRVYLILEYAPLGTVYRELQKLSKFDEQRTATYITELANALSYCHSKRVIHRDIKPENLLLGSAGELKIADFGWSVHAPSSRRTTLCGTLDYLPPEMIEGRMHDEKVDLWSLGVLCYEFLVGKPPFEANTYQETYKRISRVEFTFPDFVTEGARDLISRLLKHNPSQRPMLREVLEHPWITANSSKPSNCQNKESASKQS
# Casein kinase I isoform delta (Homo sapiens), sequence (P48730 whole entry, looked up, canonical isoform): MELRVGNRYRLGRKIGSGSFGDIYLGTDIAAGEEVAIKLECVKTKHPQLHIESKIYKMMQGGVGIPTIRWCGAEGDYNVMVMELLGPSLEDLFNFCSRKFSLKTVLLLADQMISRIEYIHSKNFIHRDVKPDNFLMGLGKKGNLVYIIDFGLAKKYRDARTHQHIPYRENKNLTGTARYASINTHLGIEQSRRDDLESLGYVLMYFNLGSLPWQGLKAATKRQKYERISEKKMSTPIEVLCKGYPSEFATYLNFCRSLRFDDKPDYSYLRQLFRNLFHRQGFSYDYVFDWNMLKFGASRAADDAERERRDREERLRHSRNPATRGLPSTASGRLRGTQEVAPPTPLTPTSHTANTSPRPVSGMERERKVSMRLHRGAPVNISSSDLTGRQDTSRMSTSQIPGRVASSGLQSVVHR
# Mitogen-activated protein kinase 1 (Homo sapiens), sequence (P28482 whole entry): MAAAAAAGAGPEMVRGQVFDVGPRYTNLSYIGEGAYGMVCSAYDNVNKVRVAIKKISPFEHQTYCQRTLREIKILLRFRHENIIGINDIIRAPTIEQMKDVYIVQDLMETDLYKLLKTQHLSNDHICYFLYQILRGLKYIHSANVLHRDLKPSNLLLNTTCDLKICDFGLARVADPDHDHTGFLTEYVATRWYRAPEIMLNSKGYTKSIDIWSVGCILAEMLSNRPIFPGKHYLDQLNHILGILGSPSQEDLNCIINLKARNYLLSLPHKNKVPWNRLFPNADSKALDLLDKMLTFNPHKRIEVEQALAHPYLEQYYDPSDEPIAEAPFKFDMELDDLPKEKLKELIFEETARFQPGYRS
# Tyrosine-protein kinase ABL1 (Homo sapiens), sequence (P00519 whole entry): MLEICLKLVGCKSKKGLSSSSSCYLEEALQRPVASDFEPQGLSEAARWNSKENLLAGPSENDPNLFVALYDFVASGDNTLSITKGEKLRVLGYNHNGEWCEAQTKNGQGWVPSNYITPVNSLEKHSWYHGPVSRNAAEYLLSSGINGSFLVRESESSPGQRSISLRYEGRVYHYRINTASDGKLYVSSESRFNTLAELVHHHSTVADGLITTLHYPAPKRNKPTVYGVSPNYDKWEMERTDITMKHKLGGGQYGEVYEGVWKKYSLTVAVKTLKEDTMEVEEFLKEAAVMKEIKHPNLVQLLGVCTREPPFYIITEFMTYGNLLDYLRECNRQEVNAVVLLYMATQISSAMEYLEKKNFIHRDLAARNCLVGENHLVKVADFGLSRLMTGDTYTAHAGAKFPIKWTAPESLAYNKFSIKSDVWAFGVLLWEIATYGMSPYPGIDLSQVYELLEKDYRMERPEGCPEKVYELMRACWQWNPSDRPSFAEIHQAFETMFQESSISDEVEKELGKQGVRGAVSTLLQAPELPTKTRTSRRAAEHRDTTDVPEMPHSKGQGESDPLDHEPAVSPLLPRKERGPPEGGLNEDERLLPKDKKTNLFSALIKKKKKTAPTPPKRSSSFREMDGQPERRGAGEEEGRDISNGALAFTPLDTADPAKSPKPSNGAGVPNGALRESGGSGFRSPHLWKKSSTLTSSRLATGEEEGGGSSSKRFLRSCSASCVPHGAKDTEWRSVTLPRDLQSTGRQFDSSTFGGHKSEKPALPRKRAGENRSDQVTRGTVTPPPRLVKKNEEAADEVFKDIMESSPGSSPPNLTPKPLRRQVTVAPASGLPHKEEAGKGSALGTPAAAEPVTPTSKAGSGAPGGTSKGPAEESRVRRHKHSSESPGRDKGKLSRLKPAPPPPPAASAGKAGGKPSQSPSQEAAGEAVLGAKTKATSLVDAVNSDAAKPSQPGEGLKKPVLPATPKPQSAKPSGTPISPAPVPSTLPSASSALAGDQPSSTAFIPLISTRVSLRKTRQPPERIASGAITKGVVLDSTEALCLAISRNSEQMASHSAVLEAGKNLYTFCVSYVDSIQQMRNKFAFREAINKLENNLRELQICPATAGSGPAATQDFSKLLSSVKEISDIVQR
# Glycogen synthase kinase-3 beta (Homo sapiens), sequence (P49841 whole entry, looked up): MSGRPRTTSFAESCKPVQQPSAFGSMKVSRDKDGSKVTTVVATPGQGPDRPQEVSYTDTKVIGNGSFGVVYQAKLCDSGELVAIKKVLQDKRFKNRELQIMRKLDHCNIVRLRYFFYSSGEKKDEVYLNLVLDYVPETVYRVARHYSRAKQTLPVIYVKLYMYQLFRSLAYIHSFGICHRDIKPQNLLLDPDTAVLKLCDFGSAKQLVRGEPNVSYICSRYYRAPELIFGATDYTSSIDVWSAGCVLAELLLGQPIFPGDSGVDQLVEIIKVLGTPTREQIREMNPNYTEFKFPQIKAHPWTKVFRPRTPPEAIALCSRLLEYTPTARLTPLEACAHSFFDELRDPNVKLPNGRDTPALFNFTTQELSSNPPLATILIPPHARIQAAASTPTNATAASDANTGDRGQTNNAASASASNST
SMILES,ΔTm [1],ΔTm [2],ΔTm [3],ΔTm [4],ΔTm [5],ΔTm [6]
Cc1c(N2CCCC2)nc2ccc(Br)cc2c1C(=O)NC[C@H](CCC(=O)O)c1ccccc1Cl,-0.28 °C and -0.08 °C,-0.21 °C and 0.71 °C,-0.02 °C and 0.51 °C,-0.57 °C and -1.1 °C,-0.65 °C and 0.37 °C,-0.24 °C and -0.2 °C
CCOc1ccc(S(=O)(=O)Nc2ccc(Cl)cc2C#Cc2cnc(C(=O)O)cc2OC)c2ncccc12,-0.94 °C,-1.65 °C,-1.46 °C,-1.14 °C,-0.06 °C,-2.25 °C
CC(C)(O)[C@H]1CC[C@H](Nc2ccc3ncc(-c4cccc(C(F)(F)F)c4)n3n2)CC1,0.38 °C,1.53 °C,3.57 °C,2.41 °C,0.62 °C,0.74 °C
O=C(CCCCCCc1ccccc1)c1ncc(-c2ccccn2)o1,0.19 °C,0.75 °C,0.19 °C,-0.85 °C,-0.04 °C,-0.34 °C
C=C1/C(=C\C=C2/CCC[C@]3(C)[C@@H]([C@H](C)CCCC(C)(C)O)CC[C@@H]23)C[C@@H](O)C[C@@H]1O,-0.27 °C,-4.7 °C,0 °C,-6.39 °C,-0.74 °C,-10 °C
Cc1ccc(-c2cn3nc(C(=O)NC4(c5ccc(F)cc5)CN(C)C4)c(C(C)C)c3c(=O)[nH]2)cc1C,-0.12 °C,0.03 °C,0.69 °C,-0.83 °C,0.08 °C,0.49 °C
Cc1cc(Cn2c(N3CC4(CNC4)C3)nc3c(N4CCN(C)CC4)cc(Cl)cc32)cc(C)c1F,0.24 °C,0.83 °C,0.19 °C,0.34 °C,0.58 °C,0.07 °C
COc1ccccc1-c1cc(Nc2cccc(CS(N)(=O)=O)c2)ncn1,2.06 °C,2.08 °C,-0.11 °C,4.1 °C,-0.04 °C,0.53 °C
Cn1nc(-c2ccc(C(N)=O)cc2)c2ccccc2c1=O,0.66 °C,0.13 °C,0.57 °C,-0.19 °C,0.56 °C,0.43 °C
Nc1c(CC(=O)O)cccc1C(=O)c1ccc(Br)cc1,1.3 °C,0.36 °C,0.21 °C,0.59 °C,0.2 °C,0.08 °C
CC[C@H](CO)Nc1nc(Nc2cccc(-c3ccccn3)c2)c2ncn(C(C)C)c2n1,7.62 °C,4.37 °C,4.48 °C,1.93 °C,2.21 °C,4.01 °C
Cc1nc(Nc2cnn(C3CCNCC3)c2)nc2c1N(C)C(=O)c1cc3ccccc3cc1N2C,2.1 °C,-1.03 °C,0.48 °C,-0.49 °C,0.6 °C,1.73 °C
CNS(=O)(=O)c1ccc(N(C)C)c(Nc2ncnc3cc(OC)c(OC)cc23)c1,3.42 °C,-0.02 °C,0.23 °C,-0.61 °C,0.24 °C,-1.08 °C
CC(=O)c1c(C)c2cnc(Nc3ccc(N4CCN(CCCCNC(=O)COc5cccc6c5C(=O)N(C5CCC(=O)NC5=O)C6=O)CC4)cn3)nc2n(C2CCCC2)c1=O (stereo unspecified),0.12 °C,0.59 °C,0.26 °C,0.7 °C,0.16 °C,-0.33 °C
COC[C@@H](C)N[C@H]1CC[C@H](Nc2cc(-c3cccc(NCC4(C#N)CCOCC4)n3)c(Cl)cn2)CC1,0.33 °C,-1.43 °C,0.03 °C,-0.08 °C,0.43 °C,0.38 °C
Cn1ncc(NC(=O)c2nc(-c3c(F)cccc3F)sc2N)c1N1CC[C@@H](N)[C@H](F)CC1,0.6 °C,1.59 °C,0.57 °C,12.4 °C,0.32 °C,0.87 °C
Nc1nc(-c2nn(Cc3ccccc3F)c3ncccc23)ncc1C1CC1,0.84 °C,0.56 °C,0.44 °C,-0.21 °C,0.15 °C,0.14 °C
CN(C)[C@H]1CCc2nc(NC(=O)c3cccc(Cn4cc(-c5ccc(C#N)cc5)cn4)c3)sc2C1,0.14 °C,0.68 °C,0.36 °C,0.72 °C,0.35 °C,0.61 °C
Cc1[nH]c2c(N3CCCCC3)c(-c3ccccc3)nn2c(=O)c1-c1ccc(O)cc1,0.05 °C,0.91 °C,1.23 °C,-0.79 °C,0.43 °C,-0.38 °C
COC(=O)c1sccc1S(=O)(=O)Nc1ccc(Nc2ccccc2)cc1OC,0.48 °C,0.72 °C,0.45 °C,-0.37 °C,-2.78 °C,-2.34 °C
C=C(F)C(=O)N1CCN(c2nc(OC[C@@H]3CCCN3C)nc3c2CCN(c2cccc4cccc(Cl)c24)C3)C[C@@H]1CC#N,-0.03 °C,0.01 °C,0.31 °C,0.36 °C,0.14 °C,-0.49 °C
COc1cc(-c2cc3ncccc3c(OC[C@H]3CNC(=O)C3)n2)cc(OC)c1OC1CCOCC1,1.45 °C,-0.03 °C,2.63 °C,-0.87 °C,0.16 °C,5.56 °C
COc1ccc(CC[C@@H](OC(=O)[C@@H]2CCCCN2C(=O)[C@H](c2cc(OC)c(OC)c(OC)c2)C2CCCCC2)c2cccc(OCCN3CCOCC3)c2)cc1OC,-1.71 °C,-1.5 °C,-2.54 °C,-2.19 °C,-0.05 °C,-0.45 °C
CNC(=O)c1ccc2c(c1)NC(=O)/C2=C(\Nc1ccc(CN2CCCCC2)cc1)c1ccccc1,7.98 °C,0.46 °C,0.03 °C,1.71 °C,0.02 °C,3.8 °C
C[C@H](CCC(=O)O)[C@H]1CC[C@H]2[C@@H]3[C@H](O)C[C@@H]4C[C@H](O)CC[C@]4(C)[C@H]3C[C@H](O)[C@]12C,0.17 °C,0.08 °C,0.33 °C,-0.66 °C,0.4 °C,-1.53 °C
C[C@H]1CN(C2COC2)CCN1c1ccc(Nc2cc(-c3ccnc(N4CCn5c(cc6c5CC(C)(C)C6)C4=O)c3CO)cn(C)c2=O)nc1,3.14 °C,-0.09 °C,0.48 °C,-0.54 °C,-0.67 °C,1.75 °C
